Common to all, as to assay: NCI-60 one-dose screen, 48 h (100 = growth as untreated, 0 = no growth, -100 = all killed)
Settings in all cases: 10 µM unless noted

Test [1] has as its system NCI-H23 lung.
The subject of test [2] is NCI-H226 lung.
For test [3], the system named is NCI-H322M lung.
The test system of test [4] is HOP-62 NSCLC.
Test [5] deals with NCI-H460 lung.
Test [6] relates to HOP-92 NSCLC.
In test [7] the test system is NCI-H522 lung.
Test [8] deals with A549/ATCC NSCLC.
For test [9], the system named is 786-0 renal.
For test [10], the system named is COLO 205 colon.
Test [11] deals with DU-145 prostate.
The test system of test [12] is K-562 leukemia.
The subject of test [13] is MALME-3M melanoma.
Test [14] concerns MDA-MB-231 breast.
The test system of test [15] is RXF 393 renal.
Test [16] relates to SF-268 CNS.
In test [17] the test system is SF-295 CNS.
For test [18], the system named is SF-539 CNS.
Test [19] deals with UACC-257 melanoma.
Test [20] deals with M14 melanoma.

The panel holds about 83,000 compounds, 20% with a hit somewhere; the sample as a whole holds those more often.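 Step 1: grow cells in 96-well plates. Step 2: add test compound at a single concentration. Step 3: incubate 48 h. Step 4: record percent growth.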 A number with no mark means an inactive call. The source made the active and inactive calls. Rule for the calls: active = growth percent below 10; inactive = the rest.

With `O=Cc1ccc(O)c(O)c1`, the growth was 100% in test [1]; 95.9% in test [2]; 104% in test [3]; 97.1% in test [4]; 98.9% in [5]; 84.9% in test [6]. For the same compound, the growth was 84.3% in test [7]; 89.4% in [8]; 101% in test [9]; 95.4% in test [10]; 94.9% in [11]; 103% in [12]. Besides, the growth was 108% in [13]; 99.7% in test [14]; 88.3% in test [15]; 74.1% in [16]; 103% in test [17]; 81.9% in test [18]. Besides, in test [19], the growth was 93.7%.
On to `Cc1ccccc1NC(=O)Oc1ccc(Cl)cc1C(=O)c1ccccc1`, for which the growth was 95.1% in test [1]; 92.5% in test [2]; 99.1% in test [3]; 88.1% in test [4]; 104% in test [5]; 83.9% in [6]. In addition, the growth in test [7] is 88.4%; in test [8], 91%; in test [9], 102%; in [10], 109%; in test [11], 87.4%; in test [12], 96.1%. The growth in test [13] is 105%; in test [14], 85.1%; in test [15], 82%; in test [16], 72.7%; in test [17], 107%; in test [18], 87.3%. Moreover, the growth in [19] was 102%; in test [20], 103%.
As to `CCCCCCCCCCCCCCCCCCSC(=N)N`, the growth in [1] was 63.5%; in test [2], 84.1%; in [3] it was 88%; in [4], 81.6%; in [5], 52.7%; in test [6], 11.1%. In addition, the growth in [7] is 90.1%; in test [8], 80.6%; in test [9], 61.9%; in [10], 3.95% (active); in [11] it was 59.2%; in [12], 40.4%. In addition, the growth was 82.8% in test [13]; 29.5% in [14]; 71.5% in [15]; 60.8% in test [16]; 80.9% in test [17]; 86.6% in [18]. In addition, the growth in [19] was 80.5%.
`C1CCc2onc(-c3noc4c3CCCCC4)c2CC1`: the growth in [1] was 110%; in [2], 123%; in test [3], 102%; in test [4], 101%; in test [5], 140%; in test [6], 93.6%. Besides, the growth in [7] was 95.8%; in test [8], 102%; in test [9] it was 103%; in test [10] it was 118%; in test [11], 118%; in test [12], 103%. Moreover, the growth in [13] is 106%; in test [14], 114%; in [15] it was 139%; in test [16] it was 92.9%; in test [17], 99.5%; in [18], 104%. The growth in [19] is 107%; in test [20], 112%.
As to `COC1=C(OC)C(=O)C(SC/C=C(\C)CCCC(C)CCCC(C)CCCC(C)C)=CC1=O` (stereo not drawn), the growth in [1] was 14%; in test [2] it was 40.9%; in test [3], 67.4%; in [4] it was 38.3%; in test [5], 2.16% (active); in test [6], -13.1% (active). The growth is -6.14% (active) in [7]; 17.8% in test [8]; 66% in test [9]; 94.4% in test [10]; 32% in test [11]; 8.26% (active) in test [12]. Also, the growth is 5.25% (active) in test [13]; 15.5% in test [14]; -0.159% (active) in test [15]; 28.7% in [16]; 16.5% in test [17]; 16.9% in [18]. Further, the figures for the growth in [19] and in [20] were 13.6% and 26.9%, respectively.
Consider `CCOc1ccc(C(=O)O)cc1`, for which the growth was 97.6% in test [1]; 91.9% in [2]; 108% in test [3]; 105% in [4]; 103% in test [5]; 90.4% in test [6]. For the same compound, the growth in [7] is 101%; in test [8], 108%; in test [9], 101%; in test [10] it was 105%; in test [11] it was 112%; in test [12] it was 115%. Moreover, the growth in test [13] is 118%; in test [14] it was 112%; in test [15] it was 105%; in test [16], 110%; in test [17] it was 94.6%; in test [18], 106%. Further, the growth in test [19] was 104%; in test [20] it was 97.5%.
In the case of `CC1CC(C)S(=O)(=O)C1` (stereo not drawn), the growth in test [1] is 106%; in test [2], 105%; in test [3] it was 113%; in [4], 115%; in test [5] it was 116%; in test [6], 120%. Further, the growth in test [7] is 97.8%; in [8], 92.6%; in [9], 107%; in [10] it was 108%; in test [11], 104%; in [12], 92.4%. In addition, the growth is 110% in test [13]; 115% in test [14]; 115% in [15]; 111% in test [16]; 105% in test [17]; 104% in test [18]. Besides, the growth in test [19] was 95.7%; in [20] it was 111%.
Turning to `COc1cc(C(=O)N2CCN(c3ccccc3)CC2)c2ccccc2n1`, the growth in test [1] is 21.2%; in test [2] it was 37.3%; in test [3], 44.3%; in test [4] it was 41.1%; in test [5], 8.4% (active); in [6], 62.3%. In addition, the growth in test [7] is -7.75% (active); in [8], 25.3%; in [9], 26%; in test [10], -44.9% (active); in test [11], 1.57% (active); in [12] it was 16.5%. The growth in test [13] was 54.6%; in test [14], 5.71% (active); in test [15], -39.8% (active); in test [16], 42.9%; in test [17] it was 7.61% (active); in [18], -4.8% (active). Further, the growth in [19] is 51.1%; in test [20], 0.444% (active).
Consider `Cc1ccc([N+](=O)[O-])c(C)n1`, for which the growth in test [1] is 108%; in test [2], 106%; in test [3], 101%; in [4], 106%; in [5], 112%; in [6] it was 84.2%. The growth in test [7] was 98.9%; in [8] it was 105%; in test [9] it was 114%; in [10], 111%; in test [11] it was 114%; in test [12], 114%. The growth is 100% in test [13]; 117% in test [14]; 128% in [15]; 98.6% in test [16]; 97.7% in test [17]; 89.5% in [18]. For the same compound, the growth was 98.1% in [19] and 110% in test [20].
For `COc1ccc(C(=O)C(=O)c2ccccc2)cc1`, the growth is 94% in [1]; 91.9% in test [2]; 93.8% in test [3]; 102% in test [4]; 104% in test [5]; 90.7% in test [6]. Besides, the growth in test [7] is 97.2%; in test [8], 104%; in test [9] it was 103%; in test [10], 112%; in [11] it was 113%; in test [12] it was 111%. Also, the growth was 101% in test [13]; 101% in test [14]; 92.9% in test [15]; 105% in test [16]; 96.6% in test [17]; 117% in test [18]. Besides, the growth is 111% in test [19] and 106% in test [20].
As to `CC1CCC(C)(C)c2ccccc21` (stereo not drawn), the growth was 97.2% in test [1]; 90% in test [2]; 98.9% in [3]; 99.9% in [4]; 109% in [5]; 116% in test [6]. In addition, the growth was 93.6% in test [7]; 98.2% in test [8]; 101% in test [9]; 104% in test [10]; 110% in test [11]; 115% in test [12]. The growth in [13] was 100%; in test [14] it was 94.6%; in [15], 109%; in test [16] it was 104%; in test [17], 89.2%; in test [18] it was 97.2%. Also, the values for the growth in test [19] and in [20] were 100% and 95.7%, respectively.
Consider `CCNC(=O)Oc1ccc[nH]c1=O`, for which the growth was 105% in [1]; 115% in test [2]; 102% in [3]; 102% in test [4]; 102% in test [5]; 94% in test [6]. In addition, the growth was 88.4% in [7]; 91.8% in test [8]; 100% in test [9]; 117% in [10]; 117% in test [11]; 93.4% in [12]. Further, the growth is 103% in test [13]; 109% in [14]; 116% in test [15]; 118% in test [16]; 106% in test [17]; 98.2% in test [18]. For the same compound, the growth in test [19] was 97.8%; in test [20], 102%.
In the case of `CC1CN(CCO)CC(C)O1` (stereo not drawn), the growth in [1] was 106%; in [2] it was 95.2%; in [3] it was 102%; in test [4], 99.3%; in test [5] it was 110%; in test [6], 103%. Moreover, the growth is 108% in [7]; 100% in test [8]; 104% in [9]; 117% in [10]; 107% in [11]; 98.9% in test [12]. In addition, the growth in [13] was 99.7%; in [14], 101%; in [15], 132%; in [16], 99.7%; in [17] it was 104%; in [18] it was 98.4%. Besides, the growth in test [19] is 105%; in test [20], 108%.
Consider `Nc1ccn(C2CC(N)C(CO)O2)c(=O)n1` (stereo not drawn), for which the growth in [1] was 80.1%; in test [2], 85.1%; in test [3], 96.6%; in test [4] it was 69.1%; in test [5] it was 34.5%; in [6], 95.7%. In addition, the growth in [7] was 77.9%; in test [8], 75.6%; in test [9], 94.1%; in test [10] it was 97.7%; in test [11], 51.2%; in test [12], 83.9%. Besides, the growth in test [13] was 79.2%; in test [14], 94.4%; in [15], 128%; in test [16], 102%; in [17] it was 82.4%; in test [18] it was 76.3%. The figures for the growth in test [19] and in test [20] were 96% and 66.2%, respectively.
Consider `O=C(N/N=C\c1ccc(Cl)cc1Cl)c1ccncc1`, for which the growth is 103% in test [1]; 102% in [2]; 106% in test [3]; 112% in [4]; 105% in test [5]; 87.9% in test [6]. Moreover, the growth was 84.8% in test [7]; 91% in test [8]; 90.5% in test [9]; 118% in test [10]; 111% in [11]; 96.7% in test [12]. Further, the growth in test [13] is 99.1%; in [14] it was 98.9%; in [15], 118%; in test [16] it was 98.7%; in [17], 103%; in test [18], 105%. Besides, the values for the growth in test [19] and in test [20] were 104% and 100%, respectively.

These data come from PubChem BioAssay (NCI).
